A selection: hits, their analogues and other compounds. The true share with any hit is near 0.9%.
Mtb UGM inh = inhibitors of M. tuberculosis UDP-galactopyranose mutase | P9WIQ1 | purified UGM, fluorescence polarization probe displacement | inhibition, % at 10 µM | 320,000 tested, 0.06% active; in the data active = inhibition above about 10%, passing the limit was not always enough
RecA splice inh = Mtb RecA intein splicing inhibition | P9WHJ3 | inhibition, % (test concentration not listed) | 290,000 tested, 0.75% active | cell-free RecA intein splicing, fluorescence; in the data active = inhibition above about 30%
FadD28 binding = blocks FadD28 binding to the bisubstrate probe; 360,000 tested, 0.22% active; inhibition, % at 12.5 µM; fluorescence polarization; AID 588549; in the data active = inhibition above about 8.5%, passing the limit was not always enough
Rv3671c inh = inhibitors of M. tuberculosis serine protease Rv3671c; P9WHR9; inhibition, % at 5.96 µM; 320,000 tested, 0.048% active; AID 2606; in the data active = inhibition above about 38%;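 also: extracellular domain of Rv3671c used as enzyme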
Target sequence (P9WHR9 whole entry, looked up, the tested form may be a part): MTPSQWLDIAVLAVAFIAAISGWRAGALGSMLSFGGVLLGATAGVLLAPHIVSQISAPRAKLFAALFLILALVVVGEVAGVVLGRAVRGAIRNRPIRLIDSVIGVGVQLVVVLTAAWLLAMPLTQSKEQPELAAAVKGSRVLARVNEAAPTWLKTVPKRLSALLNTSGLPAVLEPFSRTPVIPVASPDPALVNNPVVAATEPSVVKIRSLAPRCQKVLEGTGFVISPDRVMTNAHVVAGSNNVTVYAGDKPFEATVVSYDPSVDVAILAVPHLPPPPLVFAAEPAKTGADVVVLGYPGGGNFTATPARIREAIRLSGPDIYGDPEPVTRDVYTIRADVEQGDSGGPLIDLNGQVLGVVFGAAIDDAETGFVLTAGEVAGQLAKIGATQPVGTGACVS
TcdB inh = blocks C. difficile toxin B glycohydrolase activity; P18177; TcdB glycohydrolase enzymatic assay, plate reader; inhibition, % at 9.99 µM; 350,000 tested, 0.24% active; in the data active = inhibition above about 10%
BioA inh = blocks M. tuberculosis BioA enzyme activity | purified M. tuberculosis BioA enzyme, plate reader | AID 602481 | 360,000 tested, 0.096% active | inhibition, % at 9.99 µM; in the data active = inhibition above about 40%
GFP chromo cs = counter-screen GFP chromophore formation inhibition | EC50, µM | shares compounds with RecA splice inh | 2,100 tested, 83% active | cell-free GFP chromophore formation, fluorescence; call rule not given here
Numbers stand for hits; 0 = inactive; - = not tested or not shown.

SMILES | Mtb UGM inh | RecA splice inh | FadD28 binding | Rv3671c inh | TcdB inh | BioA inh | GFP chromo cs
Cc1nnc(N/N=C/c2ccc(-c3ccccc3F)o2)n1N | 0 | 0 | 0 | 0 | 0 | - | -
O=C(C[C@@H]1CC[C@@H]2[C@H](COC[C@H](O)CN2C(=O)c2cnccn2)O1)NCc1ccccc1 | - | - | - | - | 0 | 0 | -
CCOC(=O)c1c(CN2CCN(C)CC2)n(-c2ccccc2)c2cc(Br)c(O)cc12 | 0 | 0 | 0 | 0 | 0 | - | -
COc1ccc(/C=C2/C(=O)N(c3ccccc3)N=C2C)cc1OC | 0 | 43.5 | 0 | - | 0 | 0 | 9.04
CNC(=O)C[C@@H]1CC[C@@H]2[C@@H](COc3ccc(NC(=O)Nc4ccccc4)cc3C(=O)N2C)O1 | - | - | - | - | 0 | 0 | -
CCc1cc2c3c(c1)C1(C(=O)N3C(C)(C)C=C2C)C(C#N)=C(N)Oc2[nH]c(=O)[nH]c(=O)c21 (stereo not given) | 0 | 78 | 0 | 0 | 0 | 0 | 19
C[C@@H]1CN([C@H](C)CO)C(=O)c2cc(C#C[C@@H](C)O)cnc2O[C@H]1CN(C)Cc1cccc(C(=O)O)c1 | - | - | - | - | 0 | 0 | -
CCOC(=O)c1c(NC(=O)/C=C/C(=O)O)sc(C)c1-c1ccc(C)c(C)c1 | 0 | 78 | 0 | 0 | 0 | - | 14
COc1ccc2c3c([nH]c2c1)[C@@H](CO)N(C(C)=O)CC31CCN(C(=O)Nc2c(C)noc2C)CC1 | - | - | - | - | 0 | - | -
CC(C)=CCC1=C(OCC(=O)O)C(=O)c2ccccc2C1=O | 0 | 62.6 | 0 | 0 | 0 | - | 12
CC=Cc1ccc2n(c1=O)C[C@H]1[C@H](CO)[C@@H](C(=O)NCCCN(C)C)[C@@H]2N1C(=O)c1ccccc1F (mixture of isomers) | - | - | - | - | 0 | 0 | -
Cc1noc(C)c1NC(=O)N(C)C[C@@H]1OCCCC[C@H](C)Oc2ccc(NC(=O)Nc3ccc(F)cc3)cc2C(=O)N([C@H](C)CO)C[C@@H]1C | - | - | - | - | 0 | 0 | -
O=C(O)c1ccc2c(c1)C1C=CCC1C(c1ccncc1)N2 (stereo not given) | 0 | 0 | 0 | 0 | 0 | 0 | -
CCOC(=O)c1c(CC(C)C)csc1NC(=O)CCl | 0 | 51.7 | 0 | 0 | 0 | 0 | 0
COc1cc(Br)c(C(=O)c2nccc3cc(OC)c(OC)cc23)cc1OC | 0 | 84 | 0 | 0 | 0 | 0 | 0.75
CCCNC(=O)Nc1ccc2c(c1)C(=O)N(C)C[C@@H](OC)[C@@H](C)CN(C(=O)c1ccccc1F)[C@@H](C)CO2 | - | - | - | - | 0 | 0 | -
C#CCOc1ccc(Br)cc1C(c1c(C)[nH][nH]c1=O)c1c(C)[nH][nH]c1=O | 0 | 94.0 | 0 | 0 | 0 | 0 | 2.21
Cc1nnc(N/N=C/c2ccccc2O)n1N | 0 | 75.2 | 0 | 0 | 0 | - | 12.2
COc1cccc(-c2ccc3c(c2)[C@H]2[C@H](CCN2C(=O)c2cccc(F)c2)[C@@H](CO)N3)c1 | - | - | - | - | 0 | 0 | -
CCOC(=O)c1ccc(CC2S/C(=C(\C#N)C(C)=O)NC2=O)cc1 (stereo not given) | 0 | 81.7 | 0 | 0 | - | 0 | 0
CCCCOP(=O)(OCCCC)C1(NS(=O)(=O)c2ccccc2)C=CC(=O)c2ccccc21 (stereo not given) | 0 | 88 | 0 | 0 | - | 0 | 5
COc1ccc2c3c([nH]c2c1)[C@H](CO)N(Cc1cccc(Cl)c1)CC31CCN(C)CC1 | - | - | - | - | 0 | - | -
CCOC(=O)c1c(CSC(=N)N)n(-c2ccccc2)c2cc(Br)c(OC(C)=O)cc12 | 0 | 48 | 0 | 0 | 0 | - | 20
COc1ccc(S(=O)(=O)N[C@@H]2C=C[C@H](CC(=O)NCCc3ccccc3)O[C@H]2CO)cc1 | - | - | - | - | 0 | 0 | -
O=C(N[C@H]1CC[C@H](CCNS(=O)(=O)c2ccc(F)cc2)O[C@H]1CO)c1ccccn1 | - | - | - | - | 0 | 0 | -
SMILES | Mtb UGM inh | RecA splice inh | FadD28 binding | Rv3671c inh | TcdB inh | BioA inh | GFP chromo cs
C[C@H](NC(=O)C[C@@H]1C=C[C@@H](NC(=O)Nc2ccc3c(c2)OCO3)[C@@H](CO)O1)c1ccccc1 | - | - | - | - | 0 | - | -
CCOC(=O)CNC(=O)CSc1ncnc2c1nnn2-c1ccc(F)cc1 | 0 | 0 | 0 | 0 | - | 0 | -
CCC1=C/C(=C/c2sc3ccccc3[n+]2CC)CC(C)(C)C1 | 0 | 0 | - | 0 | 0 | - | -
O=c1c(Cl)c(Cl)cnn1Cc1nnc(-c2ccc(Cl)cc2)o1 | - | 37.4 | 0 | - | 0 | - | 9.33
O=c1cc(-c2cccc3ccccc23)[nH][nH]1 | 0 | 92.5 | 0 | 0 | - | 0 | 3.46
CC(C)(C)c1ccc(/C=C(\c2nc3ccccc3[nH]2)S(=O)(=O)c2ccccc2)cc1 | 0 | 82 | 0 | 0 | - | 0 | 6.6
COc1ccccc1Oc1coc2cc(OCC(N)=O)ccc2c1=O | 0 | 0 | 0 | 0 | 0 | 0 | -
N#CC(c1ccccc1)c1cnccn1 (stereo not given) | 0 | 33.3 | 0 | 0 | 0 | 0 | 0
[O-]C1=N/[N+](=C/c2ccccc2)CC1 | 0 | 80.8 | 0 | 0 | 0 | 0 | 29.5
CC=Cc1ccc2n(c1=O)C[C@@H]1[C@@H](CO)[C@H](C(=O)Nc3nccs3)N(C(=O)CC)[C@H]21 (mixture of isomers) | - | - | - | - | 0 | 0 | -
CCc1cc(/C(Cc2cscn2)=N\O)c(O)cc1O | 0 | 0 | 0 | 0 | - | 0 | -
CC(=O)N1C(=O)C2(C(C#N)=C(N)Oc3c2c(C)nn3-c2ccccc2)c2ccccc21 (stereo not given) | 0 | 55 | 0 | 0 | - | 0 | 5.8
O=C(C[C@@H]1C[C@@H]2c3cc(NS(=O)(=O)c4ccccc4)ccc3O[C@@H]2[C@H](CO)O1)N1CCCCC1 | - | - | - | - | 0 | 0 | -
CC(C)c1nnc(NC(=O)CCC(=O)NCc2ccccc2Cl)s1 | 0 | 0 | 0 | 0 | 0 | 0 | -
COc1cc(C(=O)c2ccccc2)c([N+](=O)[O-])cc1OC | 0 | 0 | 0 | 0 | 0 | 0 | -
c1ccc(-c2nnc(-c3ccccn3)nc2NC2CCCCC2)cc1 | 0 | 37.9 | 0 | 0 | 0 | 0 | 22.6
COc1ccc(CNC(=O)C(c2ccncc2)N(C(=O)Cc2cccs2)c2ccccc2)cc1 (stereo not given) | - | - | 0 | - | 0 | - | -
CCN(CC)CCNc1ccc(CO)c2oc3cc(Cl)ccc3c(=O)c12 | - | - | 0 | - | 0 | 0 | -
COc1ccc2c3c(n(C)c2c1)[C@@H](CO)N(C(=O)Nc1ccc(F)cc1)CC31CN(C(=O)c2ccc3c(c2)OCO3)C1 | - | - | - | - | 0 | - | -
CCCCCCCCCCOC(=O)Cn1c(COc2cccc(C)c2)[n+](C)c2ccccc21 | 0 | 55 | 0 | 0 | 0 | 0 | 9.4
COc1ccc(NC(=O)Nc2cccc3c2O[C@@H](CN(C)Cc2ccc4c(c2)OCO4)[C@H](C)CN([C@H](C)CO)C3=O)cc1 | - | - | - | - | 0 | 0 | -
Oc1ccc(/C=N/Nc2ccc(C(F)(F)F)cn2)c(O)c1 | 0 | 41.7 | 0 | 0 | 0 | - | 0
CCc1ccc(S(=O)(=O)/N=C2\C=C(Nc3ccc(C(=O)O)cc3)C(=O)c3ccccc32)cc1 | 0 | 91 | 0 | 0 | 0 | 0 | 0.24
COCC(=O)N(C)C[C@H]1Oc2ncc(C#Cc3ccc(F)cc3)cc2C(=O)N([C@H](C)CO)C[C@@H]1C | - | - | - | - | 0 | - | -
CN1C(=O)c2cc(NC(=O)C3CCCC3)ccc2OC[C@@H]2O[C@@H](CC(=O)NCc3ccccc3F)CC[C@@H]21 | - | - | - | - | 0 | - | -
N#CC(C#N)C(c1ccsc1)c1c(-c2ccccc2)[nH][nH]c1=O (stereo not given) | 0 | 86 | 0 | 0 | - | 0 | 7.6
O=C(NC(=S)NCc1nc2ccccc2[nH]1)c1ccc(F)cc1 | 0 | 0 | 0 | 0 | 0 | - | -

Source: PubChem
